High-throughput results as filed in PubChem.
CHT inh: inhibitors of human choline transporter CHT; CHT-expressing cells, membrane potential dye, choline response; active compounds read low; B-score at 10 µM; actives 0.86% (n = 310,000);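 active means B-score over 3 SD under the library average, and starting fluorescence ratio not unusually high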;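 further: choline stimulus applied at its EC90 after an EC20 pre-addition; B-score computed on integrated fluorescence ratio after choline addition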
CHT PAM: allosteric activators of human choline transporter CHT | Q9GZV3 | CHT-expressing cells, membrane potential dye, choline EC20; active compounds read high; LV-AA mutant CHT in HEK293 cells | B-score at 10 µM | actives 0.49% (n = 310,000);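 active means initial fluorescence not abnormally high and integrated response B-score, plate-corrected, over 3 SD above library mean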
ANO1 block: mouse TMEM16A channel inhibition, primary screen | Q8BHY3 | HEK293 TMEM16A/YFP iodide influx fluorescence, ionomycin | normalized B-score (activity score, 25-100; higher = stronger inhibition) at 10 µM | actives 1.2% (n = 310,000) | AID 588511;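 active means ratio plate-corrected score three or more library SD toward inhibition, starting fluorescence score within five deviations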;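 further: score derived from kinetic fluorescence span divided by baseline fluorescence per well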
ANO1 activ: activates or potentiates the mouse TMEM16A chloride channel | HEK293 TMEM16A/YFP-H148Q/I152L, iodide quench fluorescence; active compounds read low | B-score at 10 µM | actives 0.3% (n = 340,000) | AID 623877;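 active means fluorescence-ratio B-score plate-corrected deviation score at least 3 library SD below zero, with starting fluorescence score within 5 deviations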;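 further: channel opened by trigger with iodide after compound preincubation; score built on the fluorescence ratio of max minus min over baseline; more negative score means more quench and so TMEM16A activation or potentiation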
CHT activ conf: human CHT activation, confirmatory screen | shares compounds with CHT PAM | CHT-expressing cells, membrane potential dye fluorescence (FDSS); % of choline EC20–EC90 response window; HEK293 expressing CHT LV-AA mutant; choline added at its EC20 | activation, % at 10 µM | actives 91% (n = 2,500) | AID 504833;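 active means primary screen active, with duplicate mean activation above negative control mean plus 3 SD, cut at about 11% in these data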
HEK293 MP dye: counter-screen for CHT activators: effect in parental HEK293 cells. ratio readout change at 10 µM, hits read low. AID 623908. membrane potential dye fluorescence (FDSS); measured after EC20 choline addition. actives 62% (n = 2,500). shares compounds with CHT PAM;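 active means duplicate-averaged ratio beyond 3 SD from buffer wells, up or down, though filed actives are nearly all decreases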
TMEM16A reconf: reconfirmed blocker of mouse TMEM16A calcium-activated chloride channel; HEK293 TMEM16A/YFP-H148Q, iodide quench fluorescence; ionomycin added to raise cell calcium; actives 39% (n = 2,300); inhibition, % at 10 µM; shares compounds with ANO1 block;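 active means mean duplicate percent inhibition, scaled so buffer wells are 0 and the reference blocker 100, over three buffer SD above buffer mean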
HEK293 Ca mobil: alters calcium mobilization in TMEM16A HEK293 cells, counter-screen | shares compounds with ANO1 block | TMEM16A/YFP HEK293, Fluo4 calcium mobilization | calcium response (% of ionomycin), % at 10 µM | actives 2% (n = 2,300);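 active means duplicate-averaged calcium signal over 20% of the ionomycin maximum, relative to buffer baseline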;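 further: each well's signal is peak minus trough fluorescence divided by its pre-addition baseline; 0% = buffer wells and 100% = ionomycin wells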
Parental YFP cnt: counter-screen for TMEM16A inhibitors: effect in parental YFP-HEK293 cells; YFP ratio F(max-min)/F0 at 10 µM; iodide YFP quench, ionomycin; shares compounds with ANO1 block; AID 652233; 2,300 tested, under 10 active;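 active means yellow fluorescent protein signal ratio exceeding the buffer control mean by over 5 SD of those controls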;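 further: ratio is mean of duplicate wells from kinetic YFP trace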
ClC-1 rat inh: blocks the rat ClC-1 voltage-dependent chloride channel | ratio percent, % at 10 µM | 2,300 tested, under 10 active | CHO ClC-1-YFP, iodide influx fluorescence quench; iodide control reads 0, buffer control 100 | shares compounds with ANO1 block;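 active means duplicate-mean ratio percent above the mean of iodide-only control wells, which defines zero, plus 5 of their SD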;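 further: higher percent means stronger block of ClC-1 iodide influx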
Target sequence (P35524 whole entry, looked up): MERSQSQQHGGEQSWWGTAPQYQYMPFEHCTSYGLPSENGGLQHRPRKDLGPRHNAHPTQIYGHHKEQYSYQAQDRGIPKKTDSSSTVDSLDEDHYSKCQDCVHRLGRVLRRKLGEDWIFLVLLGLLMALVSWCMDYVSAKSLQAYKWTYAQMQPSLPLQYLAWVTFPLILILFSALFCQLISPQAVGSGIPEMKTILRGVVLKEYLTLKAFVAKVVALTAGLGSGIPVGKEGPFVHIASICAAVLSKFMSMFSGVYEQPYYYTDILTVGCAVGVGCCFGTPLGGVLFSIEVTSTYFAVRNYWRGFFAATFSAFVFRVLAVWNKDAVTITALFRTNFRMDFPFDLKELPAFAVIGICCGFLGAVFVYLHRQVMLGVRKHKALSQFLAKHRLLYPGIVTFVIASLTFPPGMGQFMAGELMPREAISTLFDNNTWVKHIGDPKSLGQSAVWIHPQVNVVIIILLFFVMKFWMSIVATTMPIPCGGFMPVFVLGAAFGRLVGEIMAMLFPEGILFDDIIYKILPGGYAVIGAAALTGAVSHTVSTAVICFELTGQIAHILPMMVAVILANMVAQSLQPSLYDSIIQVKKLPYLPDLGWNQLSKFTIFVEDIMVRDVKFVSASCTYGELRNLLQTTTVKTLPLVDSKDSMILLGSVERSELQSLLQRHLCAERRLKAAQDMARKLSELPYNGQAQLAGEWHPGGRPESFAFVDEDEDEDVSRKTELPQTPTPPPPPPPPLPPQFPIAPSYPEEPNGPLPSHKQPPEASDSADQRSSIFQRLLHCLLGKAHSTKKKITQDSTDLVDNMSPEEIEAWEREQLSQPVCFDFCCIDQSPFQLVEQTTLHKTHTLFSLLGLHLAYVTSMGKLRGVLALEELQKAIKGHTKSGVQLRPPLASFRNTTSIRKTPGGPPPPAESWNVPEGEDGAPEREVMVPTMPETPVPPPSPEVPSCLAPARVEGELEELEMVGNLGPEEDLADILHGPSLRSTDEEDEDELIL
Starred values were filed as active, the others as inactive; i = inactive; · = no result given. Compounds with a hit are over-represented: about 2.4% of the library has one in this group of screens.

SMILES	CHT inh	CHT PAM	ANO1 block	ANO1 activ	CHT activ conf	HEK293 MP dye	TMEM16A reconf	HEK293 Ca mobil	Parental YFP cnt	ClC-1 rat inh
CCOc1ccc(S(=O)(=O)N2c3ccccc3CC2C)cc1 (stereo unspecified)	i	i	100*	i	39*	i	i	i	-1.1	-8
CNC(=O)COC(=O)c1ccc(Cl)c(S(N)(=O)=O)c1	i	i	i	i	·	·	·	·	·	·
Cc1ccc(OCc2nc(C#N)c(NCc3ccc4c(c3)OCO4)o2)cc1	i	7.5*	25*	i	30*	i	16%*	i	-1.1	-8
O=C(c1cc(Cl)ccc1F)N1CCCC(Nc2ccc3c(c2)OCCO3)C1 (stereo unspecified)	i	i	i	i	·	·	·	·	·	·
Cc1cc(N2CCC(C)CC2)nc2cccc(O)c12	i	6.8*	i	i	18*	-54*	·	·	·	·
CCOc1ccc(C(C)=O)cc1CSC(=N)N	i	i	i	i	13*	-45*	·	·	·	·
CCOC(=O)c1sc(SC)nc1N	i	i	i	i	·	·	·	·	·	·
Cc1ccc(N2C(=O)/C(=C\c3ccco3)SC2=S)cc1	i	i	100*	i	·	·	i	i	-1.1	-13
COc1ccc(-c2noc(C3CCCN(C(=O)c4ccccc4)C3)n2)cc1 (stereo unspecified)	i	i	i	i	·	·	·	·	·	·
CCN(CC)CCNC(=O)c1ccc(NC(=O)c2ccc(S(=O)(=O)N3CCCCCC3)cc2)cc1	i	i	i	i	·	·	·	·	·	·
Cc1cccc(C)c1NC(=O)N1CCC(c2nc3ccccc3o2)CC1	i	i	i	·	·	·	·	·	·	·
COc1ccc(CNC(=O)CCSc2nc(-c3ccc4c(c3)OCO4)cc(C(F)(F)F)n2)cc1	i	i	i	i	·	·	i	i	-1	-14
CC1(C)Cc2c(sc3nc4n(c(=N)c23)CCC4)CO1	i	8.5*	i	i	50*	-63*	·	·	·	·
Cc1nc2ccccc2c2oc(C(=O)N3CCC(N4CCCCC4)CC3)cc12	i	7*	i	i	49*	-41*	·	·	·	·
Cc1csc(=O)n1CCC(=O)OCC(=O)Nc1ccc(Cl)cn1	i	i	i	i	·	·	·	·	·	·
COc1ccccc1/C=C/C1C(C(=O)OCC(C)C)=C(C)N=C2SCCC(=O)N21 (stereo unspecified)	i	i	i	i	·	·	·	·	·	·
COc1cccc(N2CCN(C(=O)c3ccc(CS(=O)c4ccc(C)cc4)o3)CC2)c1 (stereo unspecified)	i	8.1*	i	i	21*	i	·	·	·	·
O/N=C/c1cccc[n+]1CCCCCC[n+]1ccccc1/C=N/O	i	6.4*	i	i	44*	-60*	·	·	·	·
c1ccc(-c2csc(N3CCN(c4ccccn4)CC3)n2)cc1	i	i	25*	i	·	·	i	i	-1.1	-8
CC1=Nc2ccc(C)c3nc(C)cc(c23)N1c1ccc(C)cc1	i	8.5*	i	i	42*	-60*	·	·	·	·
CC(C)c1nc(SCC(=O)Nc2nc3c(s2)CCCC3)c2ccccc2n1	i	9*	25*	i	28*	i	i	i	-1.1	-10
COc1ccc(C(=O)C[n+]2ccc3c(c2)nc(-c2ccccc2)n3C)cc1	i	i	i	i	·	·	·	·	·	·
O=C(O)c1ccc(NC2=C/C(=N/S(=O)(=O)c3ccccc3)c3ccccc3C2=O)cc1	·	·	·	i	·	·	·	·	·	·
Cc1cc(C)n2c(Nc3ccc4c(c3)OCCO4)c(-c3ccc(C)o3)nc2n1	i	9.7*	i	i	83*	-50*	i	i	-1.2	0
CCCC[C@H]1COCCS(=O)(=O)N1Cc1cccc([N+](=O)[O-])c1	i	6.5*	i	i	13*	i	·	·	·	·
SMILES	CHT inh	CHT PAM	ANO1 block	ANO1 activ	CHT activ conf	HEK293 MP dye	TMEM16A reconf	HEK293 Ca mobil	Parental YFP cnt	ClC-1 rat inh
COCCCNc1ncnc2ccc(C)cc12	i	i	i	i	18*	-34*	·	·	·	·
COC(=O)CCCC1=CC2=C(c3ccccc3)C(=O)C(C)(OC(=O)C3CCCC3)C(=O)C2=CN1C1CCCC1 (stereo unspecified)	i	11*	i	i	36*	i	·	·	·	·
CCOc1ccc(-n2c(-c3ccc(OC)cc3)c[n+]3c2CCCCC3)cc1	i	6.4*	i	i	41*	i	·	·	·	·
Nc1ncc(Br)cc1S(=O)(=O)NCCc1ccccc1	i	i	i	i	·	·	·	·	·	·
CC(=NCCCn1ccnc1)c1c(C)[nH]n(-c2ccc([N+](=O)[O-])cc2)c1=O	i	7.8*	i	i	49*	-44*	·	·	·	·
COc1ccc(-c2nnc(SC(C)C(=O)NCc3ccc4c(c3)OCO4)n2Cc2ccco2)cc1 (stereo unspecified)	i	16*	i	i	62*	i	·	·	·	·
COc1ccc(-c2cc(Cl)cc3c(=O)c4ccccc4n(C)c23)cc1F	i	7.3*	i	i	26*	i	·	·	·	·
CC(C)[C@H](NC(=O)[C@@H]1CSC2c3ccccc3C(=O)N21)C(=O)NC1CCCC1 (stereo partly specified)	i	i	i	i	·	·	·	·	·	·
Clc1cccc(Cl)c1C[n+]1cccc2ccccc21	i	i	i	i	·	·	·	·	·	·
Cc1c(Cl)c(-c2n[nH]c(=S)n2-c2ccccc2)nn1C	i	i	i	i	·	·	·	·	·	·
Cc1cc(=O)oc2cc(OCC(O)CN3CCN(c4ccccc4)CC3)ccc12 (stereo unspecified)	i	i	i	i	·	·	·	·	·	·
Cc1ccc(S(=O)(=O)N2CCN(CCOc3cccc(C)c3)CC2)cc1	·	·	·	i	·	·	·	·	·	·
